In patent US5487994, “Insertion and deletion mutants of FokI restriction endonuclease” (The Johns Hopkins University):

Target: FokI endonuclease wild-type (Flavobacterium okeanokoites, UniProt P14870 P14870:2-579)
Assay: filter; with poly(dI-dC), 1 mM EDTA, 22 C
Settings: tags: expressed in E. coli RR1 from pRRSfokIR; label: 32P
Method: The filter binding assays were performed in duplicate using *Fok*I or mutant enzymes and the four different synthetic substrates, SEQ ID NO:12, SEQ ID NO:13, hemi-methylated oligonucleotide of SEQ ID NO:12 and hemi-methylated oligonucleotide of SEQ ID NO:13. Nine different concentrations for each of the enzymes were made by serial dilutions ([…], 2000, 667, 222, 74.1, 24.7, 8.23, 2.74 and 0.914 nM). The enzymes were mixed with 40 nM of each labelled substrate along with 50 μg/ml p(dI-dC) and 50 μg/ml BSA in 50 μl of buffer A[10 mM Tris. phosphate (pH 8.0), 7 mM 2-mercaptoethanol, 1 mM EDTA, 50 mM NaCl, and 10% (vol/vol) glycerol]. The samples were incubated at 22° C. for 1 hr and then loaded on to nitrocellulose filters. The filters were washed twice with 0.5 ml of buffer A, dried and counted using the scintillation counter.
Why does the four amino-acid residue insertions enable the mutant enzymes to cleave hemi-methylated DNA and not the larger inserts? The four codon insertions could increase the affinity of the mutants for the hemi-methylated DNA. The binding affinities of wild-type enzyme and both four codon insertion mutants were compared by filter binding assays using the synthetic oligonucleotide substrates (FIGS. 9A, 9B and 9C). The binding affinities were measured in the presence of non-specific DNA, poly dI-dC.

FokI endonuclease wild-type, sequence (P14870 2-579, one chain of several): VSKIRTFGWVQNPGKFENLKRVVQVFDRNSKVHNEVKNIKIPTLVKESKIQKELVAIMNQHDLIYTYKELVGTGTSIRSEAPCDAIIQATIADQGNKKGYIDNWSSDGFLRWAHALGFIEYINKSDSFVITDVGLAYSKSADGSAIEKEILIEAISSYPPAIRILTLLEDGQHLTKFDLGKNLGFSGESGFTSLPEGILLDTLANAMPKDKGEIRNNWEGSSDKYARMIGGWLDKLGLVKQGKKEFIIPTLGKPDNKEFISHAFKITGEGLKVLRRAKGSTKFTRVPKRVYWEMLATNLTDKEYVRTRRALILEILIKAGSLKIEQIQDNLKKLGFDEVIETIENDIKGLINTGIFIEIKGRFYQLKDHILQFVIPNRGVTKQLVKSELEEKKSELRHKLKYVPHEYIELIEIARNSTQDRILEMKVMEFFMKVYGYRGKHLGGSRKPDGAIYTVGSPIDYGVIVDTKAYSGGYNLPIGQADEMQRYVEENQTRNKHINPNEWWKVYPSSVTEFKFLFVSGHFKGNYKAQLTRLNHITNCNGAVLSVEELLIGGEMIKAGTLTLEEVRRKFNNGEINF

B1: hemi-methylated substrate (GGATG strand) (dsDNA)
DNA 1: CTAGAGTCAGAATTCGAAGACTTGCCGGATGATCTGCAGGCCAGCTGTGGCGTCTAAATTGA
DNA 2: AGCTTCAATTTAGACGCCACAGCTGGCCTGCAGATCATCCGGCAAGTCTTCGAATTCTGACT
modifications: N6-methyladenine in GGATG strand of FokI site
  binding signal: ~100 fold less efficient than unmethylated

B2: hemi-methylated substrate (CATCC strand) (dsDNA)
DNA 1: B1 DNA 1
DNA 2: B1 DNA 2
modifications: N6-methyladenine in CATCC strand of FokI site
  binding signal: ~100 fold less efficient than unmethylated

B3: fully methylated substrate (dsDNA)
DNA 1: B1 DNA 1
DNA 2: B1 DNA 2
modifications: N6-methyladenine in both strands of FokI site
  binding signal: ~100 fold less efficient than unmethylated
